High-throughput results: PubChem BioAssay, several laboratories
MazF activator: activators of E. coli MazEF toxin-antitoxin RNase, primary screen, biochemical, fluorescence, uHTS; Endoribonuclease toxin MazF (Escherichia coli (strain K12)), P0AE70; FAM/BHQ RNA-DNA oligo cleavage fluorescence, 5 h; activation, % at 20 µM; hit rate 0.32% among 350,000; AID 504720, 2011; in the data active = activation above about 50%
Target sequence (P0AE70 whole entry, looked up): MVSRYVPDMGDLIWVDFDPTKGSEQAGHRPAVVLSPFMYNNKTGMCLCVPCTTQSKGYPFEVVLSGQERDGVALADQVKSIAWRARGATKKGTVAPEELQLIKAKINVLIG
Sa ugtP lethal: growth inhibition of ugtP-null S. aureus, primary screen, RN4220 ugtP deletion, OD600; 16 h; growth inhibition, % (no concentration beside the values); hit rate 0.54% among 330,000; in the data active = growth inhibition above about 68%
Sa RN4220 lethal: growth inhibition of S. aureus RN4220, primary screen, OD600; 16 h; inhibition, % (test concentration not listed); hit rate 0.33% among 330,000; AID 1259311, 2017; in the data active = inhibition above about 85%
SSB-PriA inh: inhibitors of Klebsiella pneumoniae PriA binding to SSB C-terminal tail, primary screen, biochemical, AlphaScreen; inhibition, % at 33 µM; AlphaScreen SSBct-PriA binding, biotinylated peptide; PriA–SSB C-terminal tail interaction (Klebsiella pneumoniae); hit rate 0.6% among 430,000; in the data active = inhibition mostly above about 37%, no sharp cut-off; inactive = mostly below about 20%
BJeLR lethal: MLPCN primary cell-based screen for lethality selective to Ras in HRASV12 cells; BJeLR (HRASV12) viability, CellTiter-Glo ATP luminescence, 48 h; inhibition, % (test concentration not listed); hit rate 0.17% among 300,000; in the data active = inhibition above about 50%
A number is an active result; n = inactive; x = not tested or not shown; + = active, no number; ! = a repeat was not active. In the library only some 1.2% were active in any assay of this set; here they are far more common.

SMILES | MazF activator | Sa ugtP lethal | Sa RN4220 lethal | SSB-PriA inh | BJeLR lethal
COC(=O)c1c(-c2ccccc2)csc1N | n | n | n | n | n
COc1ccc2cc3c(N)c(C(=O)NCc4ccco4)sc3nc2c1 | 67 | n | n | n | n
COc1cccc(N2C(=O)[C@H]3C(C(=O)c4cnccn4)=NN[C@H]3C2=O)c1 | n | x | x | n | n
Nc1ccc2ccccc2c1N=Nc1ccccc1 | n | 94.8 | n | n | x
Cc1ccccc1NC(=O)c1ccc(C)c(S(=O)(=O)Nc2ccccn2)c1 | n | n | n | n | n
COc1cc([C@@H]2c3cc4c(cc3[C@@H](O[C@@H]3O[C@@H]5CO[C@@H](C)O[C@H]5[C@H](O)[C@H]3O)[C@H]3COC(=O)[C@H]23)OCO4)cc(OC)c1O | n | x | x | n | n
CN(C)S(=O)(=O)c1cccc(NC(=S)NN=Cc2ccc(O)c(O)c2O)c1 | x | n | n | 102 | x
Cc1ccc(O)c(Nc2c3ccccc3nc3ccccc23)c1 | n | n | n | 61 | n
CCOC(=O)Cc1csc(NS(=O)(=O)c2ccc(Br)cc2)n1 | n | n | n | n | n
O=c1oc2c3c4c(cc2s1)CCCN4CCC3 | n | n | n | 52 | n
O=C(NNC1=C(C(=O)C(F)(F)F)CCC1)c1ccc(Cl)cc1 | n | 100 | 101 | n | n
Cc1ccc(C(=O)NN=Cc2ccc([N+](=O)[O-])s2)cn1 | x | 87.6 | n | n | x
O=C(CNCc1ccncc1)Nc1cc(S(=O)(=O)N2CCCCC2)ccc1Cl | n | n | n | n | n
O=c1cc(-c2ccccc2Cl)oc2ccc([N+](=O)[O-])c(O)c12 | n | 100 | 99 | n | n
O=C(CSc1n[nH]c(-c2ccccn2)n1)Nc1ccccc1 | n | n | n | 82 | n
O=c1[nH]c(=S)[nH]c2c1C(c1cc([N+](=O)[O-])c(N3CCOCC3)cc1N1CCOCC1)O2 (stereo unspecified) | n | n | n | n | n
N#CC(=Cc1cccs1)c1nc(-c2ccc(Cl)cc2)cs1 | n | x | x | x | x
O=C(COc1ccc([N+](=O)[O-])cc1)Nc1nc(-c2ccccn2)cs1 | n | n | n | n | n
Cc1cccc(N2CCN(C(=O)Cc3ccc(Br)cc3)CC2)c1C | n | n | n | n | n
N#CCCn1c(-c2nonc2NC(=O)c2ccccc2Cl)nc2ccccc21 | 81.2 | n | n | n | n
CCC(C)(C)c1ccc(OCCCCSc2nc3ccccc3[nH]2)c(C(C)(C)CC)c1 | x | x | x | n | x
CC(=O)Nc1ccc(S(=O)(=O)N2c3ccc(F)cc3CCC2C)cc1 (stereo unspecified) | n | n | n | n | n
O=C(Nc1ncn[nH]1)c1ncc(-c2ccc(Cl)cc2)o1 | x | x | x | 69.0 | x
CCOc1ccc(CC(=O)NN=C(C)c2cccnc2)cc1 | x | n | n | n | x
Cc1nc(SCC(=O)Nc2cc(Cl)ccc2[N+](=O)[O-])nc(C)c1C | n | n | n | 52.2 | n
SMILES | MazF activator | Sa ugtP lethal | Sa RN4220 lethal | SSB-PriA inh | BJeLR lethal
O=C(c1ccc([N+](=O)[O-])cc1)N1C=CC(C(F)(F)F)=NCC1 | n | n | n | n | n
c1ccc(-c2nnnn2-c2ccccc2)cc1 | n | n | n | n | n
Oc1c(Cl)c(Cl)c(Cl)c(Cl)c1Cl | n | 100.4 | 100.2 | n | n
Cc1ccc(/C=N/Nc2ccc3c(C(F)(F)F)cc(C(F)(F)F)nc3n2)cc1 | 285 | x | x | x | n
N=C1/C(=C/c2cccs2)C(=O)N=C2SN=C(SCc3ccccc3)N12 | n | 83 | n | n | n
Oc1[nH]c2ccc(Br)cc2c1N=NC(=S)Nc1ccc(F)cc1 | n | 99.7 | 99.1 | n | n
CCC(C(=O)NN=C(C)c1cccnc1)c1ccccc1 (stereo unspecified) | x | n | n | n | x
Cc1nn(C)cc1CNC(=O)C1CCC(=O)N(Cc2cccc(C(F)(F)F)c2)C1 (stereo unspecified) | n | n | n | n | n
Cc1ccc(Cn2nnc3c(SCc4ccc([N+](=O)[O-])cc4)ncnc32)cc1 | x | x | x | n | x
S=C(Nc1ccccc1Cl)Nc1ccc(Cl)cc1Cl | n | n | n | n | n
Cc1onc(C(=O)N2CCN(C(c3ccccc3)c3ccccc3)CC2)c1[N+](=O)[O-] | n | n | n | n | 75
O=C(Nc1nc(-c2ccccn2)cs1)c1ccc(CN2C(=O)CNC2=O)cc1 | x | x | x | n | x
CCn1c(C)cc(C=C2C(=O)c3ccccc3C2=O)c1C | 79 | n | n | n | n
c1ccc2c(c1)-c1ccccc1C2N1CCOCC1 | n | n | n | n | x
CCOc1cccc(C2C(C(=O)c3ccc(C)o3)=C(O)C(=O)N2c2nccs2)c1 (stereo unspecified) | + | n | n | n | n
CC1Cc2ccccc2N1C(=O)c1ccc(N2CCCC2)c([N+](=O)[O-])c1 (stereo unspecified) | n | n | n | 46 | n
Cc1cc(N=Nc2ccccc2C)ccc1N | n | n | n | 81 | n
COc1ccc(CNC(=O)CSc2nnc(C)n2-c2ccc(F)cc2)cc1 | n | n | n | n | n
CC(C)/C=C1\CC/C(=C\c2ccc(N(C)C)cc2)C1=O | 419 | n | n | n | n
O=c1c2[nH]c3cccc(Cl)c3c2ncn1CC1CCCO1 (stereo unspecified) | n | n | n | n | n
COc1cc(/C=C/C(=O)Nc2ccc(OC)c(S(=O)(=O)N3CCOCC3)c2)ccc1OC(F)F | n | 86.6 | n | n | x
O=c1cc(-c2ccccc2Cl)oc2c([N+](=O)[O-])c(O)cc(O)c12 | n | 91 | 87 | n | n
CCN1CCN(CCCNC(=O)c2ccc(/C=C3/Sc4ccccc4N(Cc4ccccc4F)C3=O)cc2)CC1 | n | n | n | n | n
Cc1cc(C(=O)N/N=C/c2ccc([N+](=O)[O-])s2)n[nH]1 | n | x | x | n | n
CCOC(=O)c1c(C(F)(F)F)cc(-c2ccc(F)cc2)nc1C | n | 94.0 | n | n | n
SMILES | MazF activator | Sa ugtP lethal | Sa RN4220 lethal | SSB-PriA inh | BJeLR lethal
COc1ccc(C2CC(c3cccs3)=NN2C(=O)CCl)cc1OC (stereo unspecified) | n | x | x | n | n
COc1ccc(N=Nc2ccc(O)c3ncccc23)cc1 | n | n | n | n | n
COc1ccc(-c2ccc(/C=C3\SC(=S)N(C(CCC(=O)O)C(=O)O)C3=O)o2)c([N+](=O)[O-])c1 (stereo unspecified) | x | x | x | n | x
O=[N+]([O-])c1cc(C(F)(F)F)ccc1NCCNC(=S)Nc1ccc(Cl)cc1 | n | 90 | 85 | n | n
CCN(CC)S(=O)(=O)c1ccc(C(=O)/C=C/c2ccc(-c3ccc([N+](=O)[O-])cc3)o2)cc1 | 297.7 | n | n | n | n
CN(C)c1ccc(/C=N/N(CCC#N)C2=NS(=O)(=O)c3ccccc32)cc1 | 140 | x | x | x | n
COC(=O)c1ccc(-c2ccco2)n1Cc1cccc(C)c1 | n | 94.5 | n | n | n
COc1ccccc1NC(=O)CSc1nnc(-c2cccc(C)c2)n1Cc1ccco1 | x | x | x | 59.3 | x
Cc1ccccc1OCCNCC(C)O (stereo unspecified) | n | n | n | n | n
O=C(OCc1ccccc1)C1=NNC2C(=O)N(c3ccccc3)C(=O)C12 (stereo unspecified) | n | n | n | n | n
O=C(NCCc1ccccc1)C1CCN(Cc2cccc3ccccc23)CC1 | n | n | n | n | n
O=[N+]([O-])c1ccccc1-c1cc(-c2ccccc2)cc(-c2ccccc2)[n+]1Cc1ccccc1Cl | n | 98.3 | 86.0 | n | n
